Laboratory results from ChEMBL document CHEMBL4513135, “CO-ADD screening of IQOG CSIS (Spain) compounds”.
Measured potencies and affinities stand elsewhere.

tested on: Candida albicans; conditions: 32 ug/mL
Further: assay method not described here.

Compound | Inhibition [%]
COC(=O)C(=Cc1ccc(OC)cc1)NC(=O)c1ccccc1 | 6.47
C#CCN(C)c1ncc(C#N)c(N)n1 | 5.2
COc1ccc2cc(C3C(C(C)=O)=C(C)Oc4nc5c(c(N)c43)CCCCC5)c(Cl)nc2c1 (stereo unspecified) | 3.71
C#CCn1c(N)c(C#N)c2cc(O)ccc21 | 1.41
CC1Cc2c(nc3c(c2N)CCCC3)NC1=O (stereo unspecified) | 1.73
C#CCN(C)c1nc(NCC2CCN(Cc3ccccc3)CC2)c(C#N)c(-c2ccccc2)c1C#N | 0.51
CCOc1nc(N)c(C#N)cc1C#N.Cl | 2.86
CC1Cc2ccccc2N1/N=C/c1ccccc1 (stereo unspecified) | -2.78
CCOC(=O)C1=C(C)OC(N)=C(C#N)C1c1ccc(OC)c(OC)c1 (stereo unspecified) | 3.32
CCC(CC)NNC(=O)c1cc2ccccc2n1C | 5.89
NNC(=O)Cc1c[nH]c2ccccc12 | 3.51
COc1ccccc1C1c2ccc3ccccc3c2Oc2nc3c(c(N)c21)CCCC3 (stereo unspecified) | 0.31
COc1nc2nc3c(c(N)c2cc1C#N)CCCC3.Cl | 1.08
N#CC1=C(N)Oc2ccc3ccccc3c2C1c1ccccc1[N+](=O)[O-] (stereo unspecified) | 2.32
N#Cc1c(Cl)nc(NC2CCN(Cc3ccccc3)CC2)c(C#N)c1-c1ccccc1 | -0.87
COc1ccc(C2c3ccc4ccccc4c3OC(=NBr)C2(Br)C#N)cc1OC (stereo unspecified) | 5.08
N#Cc1c(N)nc2c(c1-c1ccccc1)CN(Cc1ccccc1)CC2 | 1.07
OCc1cc2ccccc2[nH]1 | 2.35
Nc1n[nH]c2c1C(c1ccccc1)CC(=O)N2 (stereo unspecified) | 1.67
CSC1=NC(=Cc2cn(C)c3ccccc23)C(=O)N1C | 1.89
N#CC1=C(N)Oc2ccc3ccccc3c2C1 | 0.68
